Test results taken from PubChem BioAssay (NCI).
About 83,000 compounds went through this panel and 20% of them were active in at least one assay; those are over-represented in the sample as a whole.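 Plates (96-well) were seeded with cells, treated with compound at one concentration, and incubated for 48 hours before percent growth was determined.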 Activity calls are given as the source filed them. The calls were made as follows: active = growth percent below 10; inactive = the rest.

Test system: HCT-116 colon
Assay: NCI-60 one-dose screen, 48 h (100 = growth as untreated, 0 = no growth, -100 = all killed)
Conditions: 10 µM unless noted

Compound | growth
Cc1nn2c(-c3nc4cc(Cl)c(Cl)cc4[nH]3)c(-c3ccc(F)cc3)nc2s1 | 2.83% (active)
O=C1C=C(C(O)c2ccc(O)cc2)C(=O)c2ccccc21 (stereo not drawn) | 96.1% (inactive)
CCCC(=O)N1CCCCC1CC (stereo not drawn) | 116% (inactive)
Cc1nn(-c2ccc(Cl)cc2)c(=O)n1CCn1cnc2ccccc21 | 97.5% (inactive)
COC(=O)[C@]12CC[C@@H](C)[C@H](C)[C@@H]1C1=CC[C@@H]3[C@@]4(C)C[C@@H](OC(C)=O)[C@H](O)[C@@](C)(CO)[C@@H]4[C@H](O)C[C@@]3(C)[C@]1(C)CC2 | -65.4% (active)
O=C(/C=C\c1ccc2c(c1)OCO2)/C=C/c1ccc2c(c1)OCO2 | -12.5% (active)
Cn1cc(-c2nc(-c3c[nH]c4ncccc34)cs2)c2ccccc21 | 76.9% (inactive)
O=C1C=Cc2ncccc2C1=O | 27.1% (inactive)
COCCNC1=C(Cl)C(=O)c2ccccc2C1=O | 86.8% (inactive)
COc1ccc(O)c(-c2cc(-c3ccc(Cl)cc3)c(C#N)c(=O)[nH]2)c1 | 73.4% (inactive)
C/C(=N\Nc1cc(C)c2cc(C)ccc2n1)c1ccccn1 | -72.6% (active)
COC(=O)C(N)CSC(c1ccccc1)(c1ccccc1)c1ccccc1 (stereo not drawn) | 15.7% (inactive)
CCCCCCCC(=O)SCC/C=C/[C@@H]1CC(=O)NCc2cccc(n2)CN(Cc2ccc3ccccc3c2)CC(=O)N[C@@H](C(C)C)C(=O)O1 | 5.36% (active)
C=C(C)[C@@H]1CC[C@]2(CN)CC[C@]3(C)[C@H](CC[C@@H]4[C@@]5(C)CCC(=O)NC(C)(C)[C@@H]5CC[C@]43C)[C@@H]12 | 11.7% (inactive)
CC(=O)O[C@@H]1CCN2C(=O)N(C)c3ccccc3[C@@H]2C1 | 102% (inactive)
Cc1cc(N(CCCNc2ccnc3cc(Cl)ccc23)Cc2ccco2)nc(Cl)n1 | 28.2% (inactive)
O=S(=O)(NCCNc1cc(-c2cn(-c3ccccc3)nc2-c2cccc(O)c2)ccn1)c1ccc(Cl)cc1 | 20.4% (inactive)
Cn1c(=O)c2c(nc(N3CCCC3)n2C)n(C)c1=O | 93.3% (inactive)
Cn1cc(-c2csc(-c3cn(CCN)c4ccc(F)cc34)n2)c2cccnc21 | 77.1% (inactive)
CC1=NN(c2ccc(S(=O)(=O)O)cc2Cl)C(=O)C1 | 93% (inactive)
CC(CNc1nc(Nc2ccc(Cl)c(Cl)c2)nc(C(Cl)(Cl)Cl)n1)N(C)C (stereo not drawn) | -88.7% (active)
O=C1NC(=Nc2ccc(S(=O)(=O)Nc3nccs3)cc2)S/C1=C\c1coc2ccccc2c1=O | 104% (inactive)
O=C(c1ccccc1)C(CN1CCOCC1)c1ccccc1 (stereo not drawn) | 3.3% (active)
